HCV inh – blocks hepatitis C virus; Huh7.5.1 HCVcc-Cre infection, luciferase reporter, 44 h; Potency, µM (highest dose often 41.8 µM), without a hit: at the top dose activity change, negative = inhibition, actives largely listed as inhibitors; 340,000 tested, 3.4% active; active = well fitted inhibition curve with a large enough effect; inconclusive = small, poorly fitted or top-dose-only effect, or another doubt; inactive = no such curve, though single readings can be large or run the other way; also: potency is read from the fitted curve at half-maximal effect; % is scaled to controls: 0 for no effect and ±100 for the full control effect
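Compounds are dispensed onto cells plated 4 h earlier at 1,000 per well, with HCVcc-Cre virus (about 0.5 moi) added next. Following 44 h of culture, luminescent signal is measured for 15 sec after 15 min with substrate at room temperature.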
FMDV inh – antivirals against foot and mouth disease virus | Potency, µM (series often up to 57.9 µM), without a hit: top-dose activity change, negative = inhibition, actives largely listed as inhibitors | AID 1159524 | FMDV antiviral cell-based qHTS | 410,000 tested, 1.2% active; calls by dose curve; tested in HEK293T cells; also: read-out not given here; potency is read from the fitted curve at half-maximal effect; % is scaled to controls: 0 for no effect and ±100 for the full control effect; nearly all actives have a fitted effect of over 45% in size
SARS PLP yeast – blocks SARS-CoV papain-like protease in a yeast assay; S. cerevisiae expressing SARS-CoV PLpro, growth rescue; Potency, µM (top dose mostly 32.9 µM), inactives show at the top dose activity, positive = growth rescue, hits mostly activators; 330,000 tested, 0.19% active; AID 485353; calls by dose curve; also: potency is read from the fitted curve at half-maximal effect; 0% is about no effect; nearly all actives have a fitted effect of over 55% in size
Marburg entry inh – Marburg virus entry inhibition | Potency, µM (titrated, usually from 37.8 µM), inactives show top-dose activity change, negative = inhibition, hits mostly inhibitors | Marburg virus pseudotyped entry inhibition, cell reporter | 300,000 tested, 1.8% active; calls by dose curve; tested in HEK293 cells; also: potency is read from the fitted curve at half-maximal effect; % is scaled to controls: 0 for no effect and ±100 for the full control effect
HCMV inh – inhibitors of human cytomegalovirus; HFF cells, HCMV-luciferase reporter, 72 h; stronger effect = lower value; activity change, negative = inhibition, % at 57.5 µM; 410,000 tested, 4.5% active; in the data active = activity change below about -60%; inconclusive = no clear call, values can overlap the other calls; inactive = above about -39%; also: % is scaled to controls: 0 for no effect and ±100 for the full control effect
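Screen run at 2 compound doses on HFFs infected with reporter HCMV, MOI 1 PFU/cell. Luciferase activity from cell lysates at 72 h post infection gave inhibition relative to buffer-only and Salinomycin wells.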
LASV entry inh – Lassa virus entry inhibition | Lassa virus pseudotype entry inhibition, cell reporter | Potency, µM (titrated, usually from 37.9 µM), for the others: at the top dose activity change, negative = inhibition, actives largely listed as inhibitors | 300,000 tested, 1.2% active; calls by dose curve; tested in HEK293 cells; also: potency is read from the fitted curve at half-maximal effect; % is scaled to controls: 0 for no effect and ±100 for the full control effect; nearly all actives have a fitted effect of over 50% in size
An asterisk follows results filed as active; ! = repeats disagree; [ ] = remark or other dose. The list is not random: actives were taken first. Their share in the collection is about 8%.

What do the screens show for `COc1cc(N(Cc2ccccc2)Cc2ccccc2)c2ncn(C(C)C)c2c1`?
HCV inh: 11µM*; FMDV inh: -20%; SARS PLP yeast: 2%; HCMV inh: -87*

What do the screens show for `CCN(CC)CCN1c2ccccc2Sc2ccccc21`?
FMDV inh: -18%; SARS PLP yeast: -1%; Marburg entry inh: inconclusive; HCMV inh: 21; LASV entry inh: inconclusive

How did CC(CCc1ccc(O)cc1)N1CCC(Oc2ccc(C(=O)N3CCCC3)cc2)CC1 (centres undefined) do in these assays?
HCV inh: -1%; FMDV inh: -4%; SARS PLP yeast: -3%; Marburg entry inh: 2%; HCMV inh: -60*; LASV entry inh: 14%

How did CCc1ccccc1Nc1nn2c(=O)c3ccc(C(=O)NC4CCC(C)CC4)cc3nc2s1 (centres undefined) do in these assays?
FMDV inh: 0%; HCMV inh: 14; LASV entry inh: -11%[46.1 µM]

What do the screens show for `CN(C(=O)C1=CC(c2ccc3c(c2)OCO3)=NS(=O)(=O)N1C)c1ccccc1`?
FMDV inh: 9%; Marburg entry inh: inconclusive; HCMV inh: 24; LASV entry inh: 0%[46.1 µM]

Results for COc1cccc(Cc2nc3ccccc3nc2SCC(=O)N2CCCCC2C)c1 (centres undefined) ?
FMDV inh: -4%; HCMV inh: -38; LASV entry inh: 11µM*

What do the screens show for `Cc1ncsc1CCOC(=O)c1ccc([N+](=O)[O-])cc1`?
HCV inh: -8%; FMDV inh: -8%; SARS PLP yeast: 2%; Marburg entry inh: -3%; HCMV inh: -5; LASV entry inh: 14%

How did C/C(=N\NC(=O)c1ccc(C)cc1C)c1ccc2c(c1)Nc1ccccc1S2 do in these assays?
HCV inh: 3.5µM*; FMDV inh: inconclusive; SARS PLP yeast: -2%; Marburg entry inh: -30%; HCMV inh: 0; LASV entry inh: inconclusive

What do the screens show for `COc1ccc(-c2nn(-c3ccccc3)cc2C(=O)NCC(c2cccs2)N2CCOCC2)cc1` (centres undefined)?
HCV inh: inconclusive; FMDV inh: -7%; SARS PLP yeast: 0%; Marburg entry inh: inconclusive; HCMV inh: -38; LASV entry inh: -16%

Results for COC(=O)CCSc1cc(NCCOC(C)=O)c([N+](=O)[O-])c2nonc12 ?
HCV inh: inconclusive; FMDV inh: 35µM*; SARS PLP yeast: 0%; Marburg entry inh: inconclusive; HCMV inh: 18; LASV entry inh: 2%

Results for O=C(N/N=C/c1c(O)ccc2ccccc12)Nc1ccccc1 ?
HCV inh: inconclusive; FMDV inh: 32%; HCMV inh: -35

How did CCN(CC)c1ccc(NC(=O)c2ccc(NC(=O)C3CCCO3)cc2)c(C)c1 (centres undefined) do in these assays?
HCV inh: -28%; FMDV inh: -21%; SARS PLP yeast: 0%; Marburg entry inh: -11%; HCMV inh: inconclusive; LASV entry inh: 6%

What do the screens show for `COc1ccc(CC(=O)O/N=C(\N)c2ccncc2)cc1OC`?
FMDV inh: -6%; HCMV inh: -23

How did COc1ccc(C2C(=O)N(C3CCCCC3)CC(=O)N2CCc2ccc(C)cc2)cc1OC (centres undefined) do in these assays?
FMDV inh: -14%; HCMV inh: 6; LASV entry inh: inconclusive

How did O=C(Cn1nc(C(F)(F)F)cc1C1CC1)Nc1ccccc1F do in these assays?
HCV inh: -3%; FMDV inh: -27%; SARS PLP yeast: 15%; Marburg entry inh: 1%; HCMV inh: inconclusive; LASV entry inh: 5%

Results for Cc1[nH]c2ccc3ncccc3c2c1C ?
HCV inh: 11µM*; FMDV inh: 28%; SARS PLP yeast: -6%; Marburg entry inh: 11%; HCMV inh: -3; LASV entry inh: inconclusive

Results for O=C(c1ccc(F)c(S(=O)(=O)N2CCOCC2)c1)N1CCN(c2ccc(F)cc2)CC1 ?
HCV inh: 19%; FMDV inh: -18%; SARS PLP yeast: 2%; HCMV inh: -65*

What do the screens show for `COc1ccc(C(CNC(=S)NCc2ccccc2)N2CCCC2)cc1` (centres undefined)?
HCV inh: 10%; FMDV inh: 41%; SARS PLP yeast: 2%; Marburg entry inh: inconclusive; HCMV inh: -36; LASV entry inh: inconclusive
